# Assay outcomes deposited in PubChem BioAssay by National Center for Advancing Translational Sciences (NCATS).
# IL1B secr inh – qHTS for Inhibitors of Inflammasome Signaling: IL-1-beta AlphaLISA Primary Screen. activity change, % at 57.5 µM. hit rate 4.7% among 360,000. THP-1 LPS/ATP IL-1B secretion, AlphaLISA, 16 h; hits give low values. AID 743279, 2014; in the data active means activity change below about -50%; inconclusive means mostly about -30% to -49%
#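 Secreted IL-1B measured by AlphaLISA bead assay after 16 h compound exposure of THP-1 cells; compounds (final up to 57.5 uM) added 1 h before LPS (250 ng/mL) and ATP (1.25 mM) stimulation; lower signal means less secretion.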
# DT40 TDP1 no CPT – qHTS for Inhibitors of human tyrosyl-DNA phosphodiesterase 1 (TDP1): qHTS in cells in absence of CPT | DT40 Tdp1-/- hTDP1 cells, no CPT, ATP luminescence, 48 h | Potency, µM (series often up to 46.2 µM), actives largely listed as inhibitors | hit rate 15% among 420,000; further: nearly all actives have a fitted effect of over 55% in size
#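 Growth of hTDP1-complemented DT40 Tdp1-knockout cells is measured by ATP luminescence after at least 48 hr compound exposure at 37 °C, with DMSO substituting for the 20 nM CPT used in the parallel screen.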
# HT1080 IDH1KD tx – qHTS for induction of synthetic lethality in tumor cells producing 2HG: qHTS for the HT-1080-IDH1KD cell line; Potency, µM (series often up to 46.1 µM), most hits filed as cytotoxic; hit rate 2% among 360,000; HT-1080 IDH1 knockdown viability, ATP luminescence, 48 h
#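 Knockdown cells (IDH1KD HT-1080) received compounds 2 h after plating at 750 cells/well and were kept 48 h at 37 °C in 5% FBS RPMI. A CellTiter-Glo luminescence read gave % activity for curve fitting.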
# ALOX12 inh – Primary qHTS assay for inhibitors of human arachidonate 12S-lipoxygenase (ALOX12): Round 2 | Potency, µM (doses to about 108 µM), usual class: inhibitors | AID 1671190, 2021 | hit rate 1.1% among 580,000 | purified 12hLO, xylenol orange hydroperoxide absorbance | Polyunsaturated fatty acid lipoxygenase ALOX12 (Homo sapiens), P18054
# Target sequence (P18054 whole entry, looked up): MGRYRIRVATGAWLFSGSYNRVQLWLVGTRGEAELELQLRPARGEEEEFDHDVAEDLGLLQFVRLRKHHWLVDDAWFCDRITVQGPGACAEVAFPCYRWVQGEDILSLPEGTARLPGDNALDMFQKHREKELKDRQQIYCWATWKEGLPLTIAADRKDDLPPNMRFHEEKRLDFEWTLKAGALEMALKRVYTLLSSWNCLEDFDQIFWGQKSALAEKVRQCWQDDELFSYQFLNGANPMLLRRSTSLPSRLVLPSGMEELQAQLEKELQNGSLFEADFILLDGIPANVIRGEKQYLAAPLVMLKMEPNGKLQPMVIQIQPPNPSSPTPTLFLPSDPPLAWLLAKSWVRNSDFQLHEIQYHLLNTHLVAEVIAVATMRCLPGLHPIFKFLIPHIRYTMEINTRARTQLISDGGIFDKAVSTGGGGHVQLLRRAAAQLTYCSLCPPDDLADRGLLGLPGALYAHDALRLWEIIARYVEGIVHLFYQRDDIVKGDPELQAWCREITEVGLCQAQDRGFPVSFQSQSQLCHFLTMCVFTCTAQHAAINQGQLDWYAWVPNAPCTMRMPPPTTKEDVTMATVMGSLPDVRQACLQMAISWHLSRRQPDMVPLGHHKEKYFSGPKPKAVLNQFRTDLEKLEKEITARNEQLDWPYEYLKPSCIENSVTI
#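 Hydroperoxide product was detected by ferrous iron/xylenol orange as the 573 to 405 nm absorbance ratio. Arachidonic acid at 40 uM (final) was turned over for 30 min at room temperature by 150 nM human 12hLO, pH 7.0 Hepes buffer, after 15 min compound preincubation.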
# DT40 TDP1 CPT – qHTS for Inhibitors of human tyrosyl-DNA phosphodiesterase 1 (TDP1): qHTS in cells in presence of CPT | chicken DT40 Tdp1-/-;hTDP1 cells + 20 nM CPT, ATP luminescence, 48 h | Potency, µM (doses to about 46.2 µM), usual class: inhibitors | hit rate 12% among 420,000; further: nearly all actives have a fitted effect of over 55% in size
#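 Chicken DT40 Tdp1-/- cells complemented with human TDP1, 400 cells/well, exposed to compounds plus 20 nM camptothecin for at least 48 h at 37 C; viability read as ATP content by CellTiter-Glo luminescence.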
# HT1080NT lethal – qHTS for induction of synthetic lethality in tumor cells producing 2HG: qHTS for the HT-1080-NT fibrosarcoma cell line | hit rate 1.6% among 360,000 | HT-1080-NT fibrosarcoma viability, CellTiter-Glo ATP luminescence, 48 h | Potency, µM (top dose mostly 46.1 µM), hits mostly cytotoxic;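 further: NT is the 2HG producing partner of a matched IDH1 knockdown line; nearly all actives have a fitted effect of over 55% in size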
#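 Fibrosarcoma NT cells, 750 per well in 5% FBS RPMI, were exposed to compound for 48 hours. Viability: CellTiter-Glo luminescence.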
# Numbers stand for hits; i = inactive; ? = inconclusive; nt = not tested or not shown; [ ] = dose if it differs, or a comment. Shown is part of a subset that was picked to be rich in hits. Unless noted, the call rests on the fitted dose curve; in most records, active means well fitted curve in the direction sought with a large enough effect; inconclusive means small, poorly fitted or top-dose-only effect, or another doubt; inactive means no such curve, though single readings can be large; an effect the other way counts as inactive or inconclusive.
SMILES,IL1B secr inh,DT40 TDP1 no CPT,HT1080 IDH1KD tx,ALOX12 inh,DT40 TDP1 CPT,HT1080NT lethal
CCOc1ccc(NC(=O)N(Cc2c[nH]c3ccccc23)C2CCCCC2)cc1,nt,18µM,nt,i,8.2µM,nt
Cc1c(C(C)C)c(=O)n(-c2ccc(S(=O)(=O)NC3CCCCC3)cc2)n1C,-53.8,5.17µM,i,i,5.8µM,i
COc1ccc(OC)c(-c2noc(CSc3nnc(Cc4ccccc4)n3-c3cccc(C)c3)n2)c1,nt,23.1µM,nt,i,18.4µM,nt
CC#CCN1c2ccccc2[C@]23C[C@@H](C(=O)OC)N(C(=O)c4ccc(Br)cc4)C2=NC(C(=O)OC)=C(C(=O)OC)[C@H]13,i,18µM,i,nt,21µM,i
Cn1cc(CC(=O)N2CCC(NC(=O)C3CC3)CC2)c2ccccc21,nt,nt,nt,i,nt,nt
CN(C)CCNC(=O)c1nc2nc(-c3ccccc3)c(-c3ccc(O)c(F)c3)cc2n1C,nt,nt,nt,i,nt,nt
C=CC(=O)Nc1cccc(Oc2ccnc3[nH]ccc23)c1,i,?,i,nt,?,i
CC1N(C)c2cc(NC(=O)c3cccs3)c(P(=O)(Nc3ccc([N+](=O)[O-])cc3)N3CCOCC3)cc2C1(C)C (stereo not drawn),-57.9,18.4µM,i,?,?,i
CC(C)CN1C(=O)c2cccn2CC1C(=O)N1CCN(c2ncccn2)CC1 (stereo not drawn),nt,nt,nt,i,nt,nt
COc1cc(NC(=O)CN(c2cc(C)cc(C)c2)S(=O)(=O)c2c(C)noc2C)cc(OC)c1,i,?,i,i,18µM,i
CC(C)c1ccc(NC(=O)CN2C(=O)C(c3ccccc3)=NC2(C)C)cc1,nt,nt,nt,i,nt,nt
COc1ccc(Nc2ncnc3onc(C)c23)c(OC)c1,nt,i,nt,i,i,nt
O=C(Nc1ccc(NC(=O)c2cccs2)cc1)c1ccc2c(c1)OCO2,i,i,12µM,i,?,?
CCCCn1c(NC(=O)C2CCCCC2)nc2ccccc21,i,?,i,i,?,i
COc1ccc(CN(C)CC2CCCN(CCc3ccc(F)cc3)C2)cc1OC (stereo not drawn),?,23.1µM,i,?,16.4µM,?
COc1ccc(NC(=O)c2c(NCc3cccs3)sc3c2CCCCC3)c(OC)c1,nt,14.6µM,nt,?,?,nt
c1cnc(N2CCN(Cc3c[nH]c4ccccc34)CC2)nc1,?,2.06µM,?,i,1.84µM,i
COc1ccccc1NC(=O)C1=C(C)Nc2nc(-c3ccco3)nn2C1c1ccccc1 (stereo not drawn),nt,?,nt,i,?,nt
Cc1ccc(NC(=O)C2CCC(CNS(=O)(=O)c3cccs3)CC2)cc1C (stereo not drawn),nt,15µM,nt,i,15µM,nt
Cc1ccc(Nc2nc(N)c([N+](=O)[O-])c(N3CCOCC3)n2)cc1,i,i,i,i,i,i
CCCOc1ccc(CCCN=C(N)N)cc1Cl,-90.2,2.06µM,20.6µM,?,2.06µM,?
COc1cc(/C=N/NC(=O)c2ccc(CN3c4cccc5cccc(c45)S3(=O)=O)cc2)cc(OC)c1O,i,16µM,i,i,?,i
CCOC(=O)C1=C(CSc2nc3ccccc3s2)NC(=O)NC1c1cc(C)ccc1C (stereo not drawn),?,23µM,i,i,?,?
O=C(NCCN1CCOCC1)c1ccc2c(c1)N(Cc1ccc(Cl)cc1)C(=O)CS2,i,?,?,?,?,i
CCCn1nc(NC(=O)c2cccs2)c2cc3ccccc3nc21,i,?,i,?,?,i
SMILES,IL1B secr inh,DT40 TDP1 no CPT,HT1080 IDH1KD tx,ALOX12 inh,DT40 TDP1 CPT,HT1080NT lethal
O=C(CSCc1cnn(-c2ccccc2)c1-n1cccc1)NCc1cccc(Cl)c1,nt,23µM,nt,i,16µM,nt
COc1ccc2nc(NC(=O)c3nn(C(C)C)c(=O)c4ccccc34)sc2c1,nt,nt,nt,i,nt,nt
CCN(CC)c1ccc(/C=N/NC(=O)c2cccc(S(=O)(=O)Nc3ccccc3OC)c2)c(O)c1,i,2.91µM,?,i,3.26µM,?
O=C(Nc1cccc(Cl)c1)Nc1csc([N+](=O)[O-])c1,nt,2.31µM,7.31µM,?,2.91µM,20.6µM
CC1C(=O)N(Cc2cn(CC3CCCCC3)nn2)CCS(=O)(=O)N1Cc1ccc(-c2cccc(CO)c2)cc1 (stereo not drawn),i,23µM,i,?,15µM,i
CCCCCCCCCCCCCCC,nt,nt,nt,i,nt,nt
CCn1cc(S(=O)(=O)N2CCCC(C(=O)NCc3nn(CC)cc3Cl)C2)c(C)n1 (stereo not drawn),nt,nt,nt,i,nt,nt
OC[C@@H]1CN(Cc2ccc(Cl)cc2)C[C@H](n2cnc3c(N4CCN(c5ccccc5)CC4)ncnc32)O1,i,18.4µM,16.4µM,i,?,18.4µM
Cc1ccc2c(Cl)cc(Cl)c(OCC(=O)NC3(C#N)CCCCC3)c2n1,nt,nt,nt,i,nt,nt
CN(CCc1ccccc1)C(=O)c1ccc(NC(=O)Cc2cccc(NC(=O)C3CCN(C(=O)C4CC4)CC3)c2)cc1,i,i,i,i,i,i
CN(C)S(=O)(=O)c1cccc(C(=O)OCC(=O)c2c(N)n(C)c(=O)n(C)c2=O)c1,i,i,i,i,i,i
Cc1nc2cc(NC(=O)C3CC(=O)N(C4CC4)C3)ccc2o1 (stereo not drawn),nt,nt,nt,i,nt,nt
Cc1cc(C)c(NC(=O)CSc2nc3ccccc3c3nc(CCn4cncc4C)nn23)c(C)c1,nt,14.6µM,nt,i,13µM,nt
CCc1ccc(NC(=O)CCCn2nc(CC)n3c(cc4occc43)c2=O)cc1,i,i,i,i,?,i
COc1cccc(Nc2nc(CN3CCOCC3)nc3sc4c(c23)CCCC4)c1,?,20.6µM,i,i,16.4µM,i
CC1(C)CC(=O)C2=C(C1)Nc1[nH]n(-c3ccccc3)c(=O)c1C2c1ccc2c(c1)OCO2 (stereo not drawn),i,5.2µM,i,?,7.3µM,i
CCCCCOc1ccc(NS(C)(=O)=O)cc1,i,i,i,i,i,i
COC(=O)c1ccc(OC)c(CN2C(=O)N(c3ccc(C(C)=O)cc3)S(=O)(=O)c3ccccc32)c1,nt,16µM,nt,i,15µM,nt
COc1ccccc1CNc1oc(-c2ccc(C)cc2)nc1C#N,nt,nt,nt,i,nt,nt
CC(=O)NCCNc1ncnc2ccc(-c3ccc4c(c3)OCO4)cc12,nt,?,nt,i,16µM,nt
Cc1ccccc1-c1cc(C(=O)NCCc2ccccc2)c2ccccc2n1,nt,nt,nt,i,nt,nt
Oc1ccc(Nc2nc(N3CCCC3)c3ccccc3n2)cc1,-98.8,20.6µM,?,?,25.9µM,?
CCCCNC(=O)c1nc2cc(C)c(C)cc2nc1-c1cccc(Br)c1,nt,nt,nt,i,nt,nt
